Here are results for 38 targets from the supplement of paper PMC10849652.

Of roughly 7,900 targets only a part is listed; those with a hit were picked by preference. About 0.6% of all pairs of compound and target were hits. A number with no mark means an inactive call.

Sequence of UniProt P63165 (P63165 whole entry, looked up): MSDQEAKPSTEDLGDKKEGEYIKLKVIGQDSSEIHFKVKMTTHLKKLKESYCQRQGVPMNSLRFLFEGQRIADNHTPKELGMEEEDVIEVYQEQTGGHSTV
Sequence of UniProt Q16594 (Q16594 whole entry, looked up): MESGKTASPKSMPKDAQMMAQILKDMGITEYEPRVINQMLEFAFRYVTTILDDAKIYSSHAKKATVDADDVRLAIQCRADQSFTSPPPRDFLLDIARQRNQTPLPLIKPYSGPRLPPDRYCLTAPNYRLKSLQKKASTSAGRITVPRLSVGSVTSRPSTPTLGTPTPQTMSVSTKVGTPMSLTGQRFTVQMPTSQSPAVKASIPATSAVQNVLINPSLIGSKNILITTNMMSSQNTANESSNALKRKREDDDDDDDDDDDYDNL
Sequence of UniProt Q96BW9 (Q96BW9 whole entry, looked up): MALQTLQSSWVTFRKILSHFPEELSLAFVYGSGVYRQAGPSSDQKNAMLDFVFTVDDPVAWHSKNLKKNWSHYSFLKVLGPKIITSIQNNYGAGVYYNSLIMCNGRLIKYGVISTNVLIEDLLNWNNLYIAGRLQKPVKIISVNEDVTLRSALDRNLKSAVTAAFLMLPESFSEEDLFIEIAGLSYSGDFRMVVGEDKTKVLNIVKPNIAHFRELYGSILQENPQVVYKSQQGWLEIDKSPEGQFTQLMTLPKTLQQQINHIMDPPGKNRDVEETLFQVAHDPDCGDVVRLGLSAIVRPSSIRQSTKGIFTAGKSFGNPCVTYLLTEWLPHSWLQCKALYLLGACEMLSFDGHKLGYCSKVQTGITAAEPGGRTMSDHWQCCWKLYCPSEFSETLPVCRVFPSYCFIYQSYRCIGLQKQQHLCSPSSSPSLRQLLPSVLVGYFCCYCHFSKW
Sequence of UniProt P02786 (P02786 whole entry, looked up): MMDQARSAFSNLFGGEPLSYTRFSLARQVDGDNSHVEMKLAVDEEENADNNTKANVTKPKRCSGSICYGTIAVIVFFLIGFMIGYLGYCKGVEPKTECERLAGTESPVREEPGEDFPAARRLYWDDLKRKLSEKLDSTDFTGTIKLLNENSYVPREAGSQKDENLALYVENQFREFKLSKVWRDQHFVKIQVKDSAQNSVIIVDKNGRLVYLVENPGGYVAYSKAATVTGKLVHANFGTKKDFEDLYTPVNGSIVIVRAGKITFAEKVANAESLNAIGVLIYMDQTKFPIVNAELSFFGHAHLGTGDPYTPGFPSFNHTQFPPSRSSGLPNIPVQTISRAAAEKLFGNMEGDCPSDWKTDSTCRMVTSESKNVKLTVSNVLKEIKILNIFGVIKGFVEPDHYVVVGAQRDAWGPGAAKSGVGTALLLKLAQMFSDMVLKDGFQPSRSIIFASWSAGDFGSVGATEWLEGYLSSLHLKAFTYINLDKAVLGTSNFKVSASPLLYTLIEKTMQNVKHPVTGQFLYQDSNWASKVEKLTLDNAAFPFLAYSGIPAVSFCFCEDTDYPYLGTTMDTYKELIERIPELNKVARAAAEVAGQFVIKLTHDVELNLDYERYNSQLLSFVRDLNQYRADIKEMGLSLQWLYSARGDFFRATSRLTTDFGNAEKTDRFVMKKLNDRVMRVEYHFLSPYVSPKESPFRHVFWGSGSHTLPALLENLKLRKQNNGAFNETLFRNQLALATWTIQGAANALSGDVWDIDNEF
Sequence of UniProt Q8IWZ8 (Q8IWZ8 whole entry, looked up): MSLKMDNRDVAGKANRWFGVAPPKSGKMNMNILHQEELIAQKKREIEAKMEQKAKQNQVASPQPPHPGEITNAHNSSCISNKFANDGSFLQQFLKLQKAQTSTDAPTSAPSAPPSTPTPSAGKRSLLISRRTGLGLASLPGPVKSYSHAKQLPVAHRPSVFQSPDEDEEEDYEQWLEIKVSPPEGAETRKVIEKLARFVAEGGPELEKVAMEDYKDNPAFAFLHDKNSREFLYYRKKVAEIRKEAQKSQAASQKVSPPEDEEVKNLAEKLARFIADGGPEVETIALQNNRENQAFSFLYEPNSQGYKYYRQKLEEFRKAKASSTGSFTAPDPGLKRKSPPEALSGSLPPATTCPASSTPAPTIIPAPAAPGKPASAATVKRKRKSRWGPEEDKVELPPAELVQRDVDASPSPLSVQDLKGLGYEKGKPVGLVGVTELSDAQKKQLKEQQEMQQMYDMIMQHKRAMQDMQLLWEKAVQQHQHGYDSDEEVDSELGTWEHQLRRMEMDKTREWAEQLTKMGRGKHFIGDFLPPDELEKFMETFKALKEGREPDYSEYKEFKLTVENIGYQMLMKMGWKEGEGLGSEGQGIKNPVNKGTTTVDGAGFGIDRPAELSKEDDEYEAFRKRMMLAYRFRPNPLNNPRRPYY
Sequence of UniProt P42226 (P42226 whole entry, looked up): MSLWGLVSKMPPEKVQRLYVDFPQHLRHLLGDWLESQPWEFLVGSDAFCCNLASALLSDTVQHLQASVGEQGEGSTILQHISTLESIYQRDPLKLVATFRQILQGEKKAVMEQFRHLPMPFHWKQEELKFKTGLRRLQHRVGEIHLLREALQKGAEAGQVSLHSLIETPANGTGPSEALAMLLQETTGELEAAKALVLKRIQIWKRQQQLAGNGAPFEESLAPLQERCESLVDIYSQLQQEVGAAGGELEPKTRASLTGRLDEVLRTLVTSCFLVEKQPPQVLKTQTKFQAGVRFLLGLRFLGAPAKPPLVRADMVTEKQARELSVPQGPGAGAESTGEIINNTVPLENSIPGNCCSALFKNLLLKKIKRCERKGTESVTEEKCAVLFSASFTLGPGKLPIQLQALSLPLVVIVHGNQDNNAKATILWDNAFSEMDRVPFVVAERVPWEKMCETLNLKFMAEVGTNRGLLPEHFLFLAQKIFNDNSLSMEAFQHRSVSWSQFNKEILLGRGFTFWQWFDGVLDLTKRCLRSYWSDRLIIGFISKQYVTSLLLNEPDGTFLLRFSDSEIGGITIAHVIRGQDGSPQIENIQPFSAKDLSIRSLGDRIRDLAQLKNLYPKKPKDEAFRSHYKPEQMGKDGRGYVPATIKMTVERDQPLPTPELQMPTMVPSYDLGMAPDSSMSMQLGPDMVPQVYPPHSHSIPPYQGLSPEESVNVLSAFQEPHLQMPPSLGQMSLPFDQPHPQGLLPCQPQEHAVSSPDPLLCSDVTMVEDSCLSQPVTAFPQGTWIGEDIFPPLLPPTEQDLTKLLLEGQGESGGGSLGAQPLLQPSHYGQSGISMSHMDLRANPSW
Sequence of UniProt Q8NEW0 (Q8NEW0 whole entry, looked up): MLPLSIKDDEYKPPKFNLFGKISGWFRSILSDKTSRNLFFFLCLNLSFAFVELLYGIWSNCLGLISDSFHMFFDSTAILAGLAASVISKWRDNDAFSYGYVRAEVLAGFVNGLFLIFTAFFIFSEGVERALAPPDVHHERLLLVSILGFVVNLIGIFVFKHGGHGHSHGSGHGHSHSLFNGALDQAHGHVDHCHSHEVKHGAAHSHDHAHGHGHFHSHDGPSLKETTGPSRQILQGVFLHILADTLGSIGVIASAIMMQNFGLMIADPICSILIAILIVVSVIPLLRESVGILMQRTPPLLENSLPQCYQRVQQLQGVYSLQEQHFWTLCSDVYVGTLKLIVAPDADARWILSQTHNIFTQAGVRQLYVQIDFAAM
Sequence of UniProt Q16629 (Q16629 whole entry, looked up): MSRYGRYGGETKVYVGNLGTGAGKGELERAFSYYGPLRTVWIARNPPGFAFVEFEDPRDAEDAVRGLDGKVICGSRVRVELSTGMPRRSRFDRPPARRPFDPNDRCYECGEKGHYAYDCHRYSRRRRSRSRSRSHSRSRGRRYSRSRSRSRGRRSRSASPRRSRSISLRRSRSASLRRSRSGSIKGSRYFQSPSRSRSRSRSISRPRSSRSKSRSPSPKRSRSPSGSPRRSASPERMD
Sequence of UniProt Q9Y5W9 (Q9Y5W9 whole entry, looked up): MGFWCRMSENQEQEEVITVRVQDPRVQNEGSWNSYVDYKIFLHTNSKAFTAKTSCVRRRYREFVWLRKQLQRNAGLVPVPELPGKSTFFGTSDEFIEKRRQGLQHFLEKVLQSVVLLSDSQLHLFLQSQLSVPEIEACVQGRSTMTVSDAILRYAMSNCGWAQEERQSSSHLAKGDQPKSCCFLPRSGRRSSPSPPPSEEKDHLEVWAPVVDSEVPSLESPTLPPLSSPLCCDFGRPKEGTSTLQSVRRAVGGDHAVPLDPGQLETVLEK
Sequence of UniProt Q8TC07 (Q8TC07 whole entry, looked up): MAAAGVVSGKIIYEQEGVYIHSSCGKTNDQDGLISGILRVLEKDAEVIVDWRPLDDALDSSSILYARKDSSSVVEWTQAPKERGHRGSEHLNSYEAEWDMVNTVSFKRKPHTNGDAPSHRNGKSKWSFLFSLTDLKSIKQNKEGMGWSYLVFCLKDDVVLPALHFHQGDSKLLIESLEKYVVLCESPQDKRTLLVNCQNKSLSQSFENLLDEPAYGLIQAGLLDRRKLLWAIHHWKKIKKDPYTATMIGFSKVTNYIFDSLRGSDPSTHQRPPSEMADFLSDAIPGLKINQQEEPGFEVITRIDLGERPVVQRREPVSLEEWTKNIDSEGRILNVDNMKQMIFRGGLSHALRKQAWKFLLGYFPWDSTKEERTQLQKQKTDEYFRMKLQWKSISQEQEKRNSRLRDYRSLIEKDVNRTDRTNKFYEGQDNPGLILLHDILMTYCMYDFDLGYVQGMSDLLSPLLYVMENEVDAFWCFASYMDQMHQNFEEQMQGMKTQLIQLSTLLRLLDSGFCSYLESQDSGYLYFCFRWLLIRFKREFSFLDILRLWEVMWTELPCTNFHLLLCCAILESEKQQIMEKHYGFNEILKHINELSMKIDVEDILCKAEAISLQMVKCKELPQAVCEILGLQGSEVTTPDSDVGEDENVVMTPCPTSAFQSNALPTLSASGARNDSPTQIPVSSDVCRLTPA
Sequence of UniProt Q96CQ1 (Q96CQ1 whole entry, looked up): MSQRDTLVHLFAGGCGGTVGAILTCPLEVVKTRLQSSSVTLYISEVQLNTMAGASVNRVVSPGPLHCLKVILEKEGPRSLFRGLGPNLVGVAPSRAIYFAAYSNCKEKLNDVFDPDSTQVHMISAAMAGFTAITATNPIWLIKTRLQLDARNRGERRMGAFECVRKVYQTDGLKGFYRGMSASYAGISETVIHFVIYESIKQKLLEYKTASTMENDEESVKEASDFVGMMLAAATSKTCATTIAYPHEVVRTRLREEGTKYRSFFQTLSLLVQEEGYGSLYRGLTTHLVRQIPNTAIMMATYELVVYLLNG

Compound in the first assay: C[C@@H](Oc1cc(-c2cnn(C3CCNCC3)c2)cnc1N)c1c(Cl)ccc(F)c1Cl [crizotinib]
Put plainly: log2 fold change, soluble protein after heating vs DMSO (PISA); higher = thermal stabilisation; K562 cells, 10 uM, 30 min; active = over 0.2 and 3.5 SD of the protein, either way, in both replicates (recomputed). The essentials: (§1)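 Soluble protein was quantified by TMTpro 16plex LC-MS/MS after channel sums were equalised. It was obtained as the supernatant after 21,000xg for 90 min from pooled aliquots of K562 cells (2×10^6 cells/mL, 10 μM compound, 30 min) heated for 3 min across 48°C-58°C and extracted in PBS with 0.5% NP-40 at 4°C. Thermal stability values are relative to control samples and come from duplicates. They are given as log2 fold changes.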
For SNRNP27 (UniProt Q8WVK2), the log2 fold change is 0.038.

SRP68 (UniProt Q9UHB9): the log2 fold change was -0.134.

Regarding SP3 (UniProt Q02447), the log2 fold change was 0.013.

Consider TLK2 isoform 2 (UniProt Q86UE8), for which the log2 fold change was -0.031.

On to STAT6 (UniProt P42226), for which the log2 fold change was -0.037.

Regarding SLC38A9 (UniProt Q8NBW4), the log2 fold change was -0.201.

STAM2 (UniProt O75886): the log2 fold change is -0.008.

With SLC30A7 (UniProt Q8NEW0), the log2 fold change is 0.014.

Turning to STARD7 (UniProt Q9NQZ5), the log2 fold change was -0.051.

Take SUMO1 (UniProt P63165): the log2 fold change is 0.06.

On to STAT5A (UniProt P42229), for which the log2 fold change is -0.002.

Take SRPRA (UniProt P08240): the log2 fold change was 0.036.

Take TBC1D15 isoform 3 (UniProt Q8TC07): the log2 fold change is -0.275.

With TFRC (UniProt P02786), the log2 fold change was -0.283 (active).

For the target SRSF7 (UniProt Q16629), the log2 fold change was 0.008.

Turning to TAMM41 isoform 3 (UniProt Q96BW9), the log2 fold change is -0.232 (active).

Regarding STK38 (UniProt Q15208), the log2 fold change is -0.087.

Regarding SLC6A6 (UniProt P31641), the log2 fold change is 0.04.

In the case of TBC1D23 (UniProt Q9NUY8), the log2 fold change is -0.019.

As for SMAD9 (UniProt O15198), the log2 fold change is 0.019.

With SRSF3 (UniProt P84103), the log2 fold change is 0.061.

Turning to TBCD (UniProt Q9BTW9), the log2 fold change was 0.001.

Take TECR (UniProt Q9NZ01): the log2 fold change was -0.247.

For STK39 (UniProt Q9UEW8), the log2 fold change is -0.174.

On to TAF9 (UniProt Q16594), for which the log2 fold change is 0.043.

On to SUPT16H (UniProt Q9Y5B9), for which the log2 fold change was -0.062.

On to SRFBP1 (UniProt Q8NEF9), for which the log2 fold change is -0.029.

As for SLC9A6 isoform 2 (UniProt Q92581), the log2 fold change was 0.048.

Take SNX11 (UniProt Q9Y5W9): the log2 fold change is -0.76 (active).

Turning to SREK1 isoform 2 (UniProt Q8WXA9), the log2 fold change is -0.05.

Regarding SMAD2 (UniProt Q15796), the log2 fold change was 0.255.

As to TBC1D5 isoform 2 (UniProt Q92609), the log2 fold change was -0.24.

For the target SLC25A36 (UniProt Q96CQ1), the log2 fold change is 0.067.

As for SLC7A6 (UniProt Q92536), the log2 fold change was 0.065.

Consider SUGP1 (UniProt Q8IWZ8), for which the log2 fold change is -0.001.

With TAOK1 (UniProt Q7L7X3), the log2 fold change was -0.035.

In the case of STXBP5 (UniProt Q5T5C0), the log2 fold change was -0.024.

Take SURF1 (UniProt Q15526): the log2 fold change was -0.008.

Compound in a further assay: C[C@@H]1COCCN1C2=NC(=NC(=C2)C3(CC3)S(=O)(=O)C)C4=C5C=CNC5=CC=C4
The assay is described as above. An outline of the steps: as §1
As for SNRNP27 (UniProt Q8WVK2), the log2 fold change is -0.069.

On to SRP68 (UniProt Q9UHB9), for which the log2 fold change was -0.02.

Regarding SP3 (UniProt Q02447), the log2 fold change was -0.071.

In the case of TLK2 isoform 2 (UniProt Q86UE8), the log2 fold change is 0.139.

With STAT6 (UniProt P42226), the log2 fold change was 0.028.

Turning to SLC38A9 (UniProt Q8NBW4), the log2 fold change is 0.052.

As for STAM2 (UniProt O75886), the log2 fold change was 0.041.

With SLC30A7 (UniProt Q8NEW0), the log2 fold change was -0.022.

With STARD7 (UniProt Q9NQZ5), the log2 fold change was 0.045.

In the case of SUMO1 (UniProt P63165), the log2 fold change was -0.045.

Regarding STAT5A (UniProt P42229), the log2 fold change was 0.08.

As for SRPRA (UniProt P08240), the log2 fold change is 0.061.

For the target TBC1D15 isoform 3 (UniProt Q8TC07), the log2 fold change is -0.032.

Regarding TFRC (UniProt P02786), the log2 fold change was 0.012.

As to SRSF7 (UniProt Q16629), the log2 fold change was -0.311.

Consider TAMM41 isoform 3 (UniProt Q96BW9), for which the log2 fold change was 0.073.

Turning to STK38 (UniProt Q15208), the log2 fold change is 0.089.

In the case of SLC6A6 (UniProt P31641), the log2 fold change was -0.026.

With TBC1D23 (UniProt Q9NUY8), the log2 fold change is 0.022.

For the target SMAD9 (UniProt O15198), the log2 fold change is 0.068.

For the target SRSF3 (UniProt P84103), the log2 fold change was -0.27.

Turning to TBCD (UniProt Q9BTW9), the log2 fold change was 0.061.

For the target TECR (UniProt Q9NZ01), the log2 fold change is 0.054.

Turning to STK39 (UniProt Q9UEW8), the log2 fold change was 0.028.

As to TAF9 (UniProt Q16594), the log2 fold change is 0.007.

On to SUPT16H (UniProt Q9Y5B9), for which the log2 fold change is 0.251.

Turning to SRFBP1 (UniProt Q8NEF9), the log2 fold change is -0.21.

In the case of SLC9A6 isoform 2 (UniProt Q92581), the log2 fold change was 0.022.

Consider SNX11 (UniProt Q9Y5W9), for which the log2 fold change is -0.021.

For SREK1 isoform 2 (UniProt Q8WXA9), the log2 fold change is -0.005.

As for SMAD2 (UniProt Q15796), the log2 fold change was -0.015.

TBC1D5 isoform 2 (UniProt Q92609): the log2 fold change was -0.003.

Turning to SLC25A36 (UniProt Q96CQ1), the log2 fold change was -0.061.

Take SLC7A6 (UniProt Q92536): the log2 fold change is -0.173.

Consider SUGP1 (UniProt Q8IWZ8), for which the log2 fold change is 0.015.

TAOK1 (UniProt Q7L7X3): the log2 fold change is 0.011.

With STXBP5 (UniProt Q5T5C0), the log2 fold change was 0.006.

For SURF1 (UniProt Q15526), the log2 fold change was 0.043.
